According to article PMC7819943, “Rice protein-binding microarrays: a tool to detect cis-acting elements near promoter regions in rice”:
Over roughly 68,000 sequences, “fluorescence intensity (a.u.)” has its median near 9,100; the highest 2% begin near 16,000. This excerpt belongs to a sample that is enriched for the highest values.

Target: OsWRKY34 (Oryza sativa, UniProt Q0JBA9 1-250)
Test: protein-binding microarray (RPBM); PBS, 2% BSA, 51.3 ng/ul salmon testes DNA, 50 uM zinc acetate, 200 nM TF, 25 C, 1 h; high values mean tight binding
Conditions: protein: recombinant; tags: N-terminal polyhistidine and DsRed monomer fusion (pET32a); label: CyDye5-dUTP incorporated in the synthesized complementary strand; 3' TTTTT single-stranded linker to array surface; dsDNA, one strand shown
Summary of the method: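 For the binding signal, per-feature fluorescence intensity was read in arbitrary units on an Axon 4000B scanner. Before scanning, a 2% BSA-blocked custom Agilent array made double-stranded with Cy5-dUTP was washed after 1 h at 25 °C with 200 nM protein and 50 µM zinc acetate. The proteins were Ni–NTA-purified transcription factors with N-terminal polyhistidine and DsRed fusions, expressed in E. coli BL21-CodonPlus.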

Sequence of OsWRKY34 (Q0JBA9 entry or part of it): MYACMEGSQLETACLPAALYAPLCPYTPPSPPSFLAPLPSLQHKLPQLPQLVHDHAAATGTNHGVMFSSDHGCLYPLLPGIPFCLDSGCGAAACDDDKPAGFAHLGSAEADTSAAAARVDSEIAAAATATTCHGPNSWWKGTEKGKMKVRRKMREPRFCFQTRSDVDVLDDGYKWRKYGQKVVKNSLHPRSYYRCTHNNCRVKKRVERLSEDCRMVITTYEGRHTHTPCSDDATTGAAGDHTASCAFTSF

| Sequence | binding signal |
| --- | --- |
| CTCTGCTCAGTGCTGCTCACTGCCTCACTCACACTGTCACCGGAGTCACCTAGTGCAG | 11000 fluorescence intensity (a.u.) |
| CTTATACATTGGGTTGAGGGTTTTTTTGGTTGAGTTCGGCCGGAGTCACCTAGTGCAG | 9220 fluorescence intensity (a.u.) |
| TCGTGCGTGCGTGAGGGAGGTCGTGGTGGTGGTGGTGGTGCGGAGTCACCTAGTGCAG | 9020 fluorescence intensity (a.u.) |
| GGTCTTGCTAGTTGGCCATGTGAGAGTGAGACCGGGTCTCCGGAGTCACCTAGTGCAG | 50700 fluorescence intensity (a.u.) |
| GACCAACCAAAACCTCCGATCACCTTGTCCCGTACTGAAACGGAGTCACCTAGTGCAG | 11000 fluorescence intensity (a.u.) |
| TATATACTTTCATGGGTCTATATTTATATGTATGTATACACGGAGTCACCTAGTGCAG | 8690 fluorescence intensity (a.u.) |
| TCTTCGTATAAAAAGTATGACGCCGTTGACTTTTCATATACGGAGTCACCTAGTGCAG | 14500 fluorescence intensity (a.u.) |
| TGGATCTGGTGTGTTAGTTTGGATTTGTGTTTGTCCTTTTCGGAGTCACCTAGTGCAG | 12600 fluorescence intensity (a.u.) |
| TGGTGACTGGGTAGGTGGTGGTGGTGGTGCGCGGCGGCGGCGGAGTCACCTAGTGCAG | 8620 fluorescence intensity (a.u.) |
| ACCTGTTTCGTTCGTCCACGCCAGCGCCAACCGGACATGACGGAGTCACCTAGTGCAG | 9460 fluorescence intensity (a.u.) |
| ATCGAATGGTTGGTTCGGTTTGGTTTTGATTGATCGATATCGGAGTCACCTAGTGCAG | 22300 fluorescence intensity (a.u.) |
| GTATTTAATTAGCTCCTCGTCTTGTTCTGCTAAGCTACTACGGAGTCACCTAGTGCAG | 9460 fluorescence intensity (a.u.) |
| GTGGGAGTGGCGGTGTCGGGTCCGGAACGAAACGGCGGGGCGGAGTCACCTAGTGCAG | 10300 fluorescence intensity (a.u.) |
| CGATCTCAGCTGTCACTCACTATGTGGTTCATCTAACTGACGGAGTCACCTAGTGCAG | 9510 fluorescence intensity (a.u.) |
| TTTCATTTCACTCGCTGGCATTTCATCTCCTTGACCTATCCGGAGTCACCTAGTGCAG | 9400 fluorescence intensity (a.u.) |
| ACTTTTTTTCTCAATCTGTGCTCTTTCACGTGTTTGACTTCGGAGTCACCTAGTGCAG | 11400 fluorescence intensity (a.u.) |
| TGTTCTCTCCTGCCTCCACACTTTCTGGCACGGTACAAAACGGAGTCACCTAGTGCAG | 8370 fluorescence intensity (a.u.) |
| TAGCTCACATCGTTTTACGTATCTTCCCAATCTCCTGATCCGGAGTCACCTAGTGCAG | 8950 fluorescence intensity (a.u.) |
| TAGATAGGGGATGTATAGGACAAGAGAGAACACATGCATTCGGAGTCACCTAGTGCAG | 8690 fluorescence intensity (a.u.) |
| CCGCCGGCCGCCGTCCTCGCCATCTCCGCCGGCCGCCGTCCGGAGTCACCTAGTGCAG | 8440 fluorescence intensity (a.u.) |
| CCTTTCGTTTTATATTATAATTCGTTTTGACTTTTTTCTTCGGAGTCACCTAGTGCAG | 10500 fluorescence intensity (a.u.) |
| GTAGGGGTGGTGGATTTTTTTTTATTTGCTGAGATGATTTCGGAGTCACCTAGTGCAG | 20600 fluorescence intensity (a.u.) |
| GTTAGTGTGTGGTTTGTTGCGTGCAGTCAGGTGCACTCGGCGGAGTCACCTAGTGCAG | 11000 fluorescence intensity (a.u.) |

| Sequence | binding signal |
| --- | --- |
| CTCTACTTCTAATATTCCTTATTTTTTTAATTCCGAATTTCGGAGTCACCTAGTGCAG | 8800 fluorescence intensity (a.u.) |
| CAGTGTCCGTTTTCTCCGACAAACTCGGCGTGGCCACAGTCGGAGTCACCTAGTGCAG | 9840 fluorescence intensity (a.u.) |
| TGAGACAAAGCACATTCTACCCAAGGCCAGTTGCACCAACCGGAGTCACCTAGTGCAG | 8080 fluorescence intensity (a.u.) |
| TTTCTTGGCTGGTTTGGTTGTGGATTGGATTGGATTGGGTCGGAGTCACCTAGTGCAG | 16100 fluorescence intensity (a.u.) |
| TGGTGTTTGGTTGGAGGGACTAAAGTAGGGCTAAACTTTACGGAGTCACCTAGTGCAG | 8870 fluorescence intensity (a.u.) |
| GCTCAGATTGTTCATCAAGTTTTTCCTCTGTGCTCTGTTTCGGAGTCACCTAGTGCAG | 8890 fluorescence intensity (a.u.) |
| AACATAAACACACATCATTTCCTGTCCCTTGCACGCTACGCGGAGTCACCTAGTGCAG | 10000 fluorescence intensity (a.u.) |
| GATCAACGAACACTCGTGGGCCGTAGGCGGAGGCGCAAGTCGGAGTCACCTAGTGCAG | 62600 fluorescence intensity (a.u.) |
| TTTCAGAGCTATTTGGCCTTTAATACACTTTCCTATTAAGCGGAGTCACCTAGTGCAG | 8710 fluorescence intensity (a.u.) |
| GTCAAATTTCTGTGCTCCATAAGATCTCTTCTCTTTTTTTCGGAGTCACCTAGTGCAG | 16700 fluorescence intensity (a.u.) |
| TGACGCCGTTAACTTTTTCTCACATATTTGACTATTTGTCCGGAGTCACCTAGTGCAG | 10900 fluorescence intensity (a.u.) |
| TCGCGTAGGGGAGGGGTGAAATATATTTTTTATGCCGGGCCGGAGTCACCTAGTGCAG | 18000 fluorescence intensity (a.u.) |
| TTTCTCCGTCGTCTTCCTCTACTGGTTCTATGTCTTCTCACGGAGTCACCTAGTGCAG | 18800 fluorescence intensity (a.u.) |
| TTCCCCATGTTTTTTTGCCCACTAACTCACTAGCCACCACCGGAGTCACCTAGTGCAG | 10700 fluorescence intensity (a.u.) |
| GTGGGGCGGTGGCTGCTGCATTGCATTGGGCGGGAGAGATCGGAGTCACCTAGTGCAG | 17200 fluorescence intensity (a.u.) |
| TCCCTTTTGAGTACCACTGCTGATATCTGGATGCCCGTCACGGAGTCACCTAGTGCAG | 8080 fluorescence intensity (a.u.) |
| GTTTTGCACATCCGGTTTTCTCTCTCTCTCTCTCTCCTTTCGGAGTCACCTAGTGCAG | 16700 fluorescence intensity (a.u.) |
| ATTCTATACTTTTGTTTCCCTATCATTTGACGCTTTACACCGGAGTCACCTAGTGCAG | 10000 fluorescence intensity (a.u.) |
| TTGACGGAGCATCTATACCCGGTTTTGTAGTTCATGAACACGGAGTCACCTAGTGCAG | 9100 fluorescence intensity (a.u.) |
| AGCTGCCACAAGCCGAAGGCACGTTGACTTAAAAGAAGCCCGGAGTCACCTAGTGCAG | 10700 fluorescence intensity (a.u.) |
| ACTCCCTCCGTTTCACAATGTAAGTCATTCTAGCATTTCCCGGAGTCACCTAGTGCAG | 9500 fluorescence intensity (a.u.) |
| TTCTAAATAATATTTGACGCCGTTGACTTTTTTAAATATACGGAGTCACCTAGTGCAG | 14600 fluorescence intensity (a.u.) |
| CCATTAAAGCCAAGCCACTGTCCTTGTCCATCTTTGTCCACGGAGTCACCTAGTGCAG | 8190 fluorescence intensity (a.u.) |
